Screening data (PubChem)
D2 ag-1: Beta-Arrestin HTS for Positive Allosteric Modulators of the Human D2 Dopamine Receptor: Agonists; actives 0.084% (n = 360,000); activation, % (test concentration not listed); D(2) dopamine receptor (Homo sapiens), P14416; DiscoveRx PathHunter D2 beta-arrestin, luminescence, 90 min; 100% = 57 uM dopamine signal; in the data active means activation above about 40%; inconclusive means between about 15% and that limit
Target sequence (P14416 whole entry, looked up): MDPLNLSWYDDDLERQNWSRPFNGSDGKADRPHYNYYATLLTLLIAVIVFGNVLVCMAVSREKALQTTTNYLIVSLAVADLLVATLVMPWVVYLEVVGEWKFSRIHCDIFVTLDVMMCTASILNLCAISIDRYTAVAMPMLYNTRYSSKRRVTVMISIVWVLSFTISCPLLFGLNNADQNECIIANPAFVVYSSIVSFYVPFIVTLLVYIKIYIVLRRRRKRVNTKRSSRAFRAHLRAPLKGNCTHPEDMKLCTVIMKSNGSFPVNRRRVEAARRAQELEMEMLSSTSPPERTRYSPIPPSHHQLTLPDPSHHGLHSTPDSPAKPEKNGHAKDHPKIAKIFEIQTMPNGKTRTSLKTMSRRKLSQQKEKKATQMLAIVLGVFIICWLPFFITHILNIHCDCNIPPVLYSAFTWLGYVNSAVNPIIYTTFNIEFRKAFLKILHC
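Agonist mode: compounds alone added to overnight-plated D2 PathHunter cells for 90 min at 37 C, with 57 uM final dopamine (EC100) defining full response. Beta-arrestin recruitment detected by chemiluminescent reagent, read after 1 h at ambient temperature.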
D2 PAM-1: Beta-Arrestin HTS for Positive Allosteric Modulators of the Human D2 Dopamine Receptor: Potentiators; DiscoveRx D2 beta-arrestin cells, luminescence, 90 min; 100% = 57 uM dopamine signal; potentiation, % (test concentration not listed); actives 0.23% (n = 360,000); AID 624464, 2012; in the data active means potentiation above about 50%; inconclusive means mostly about 30% to 49%
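PathHunter beta-arrestin assay in DiscoveRx D2 cells. Compounds were added with an EC20 of dopamine (50 nM final) for 90 min at 37 deg C. Luminescence was read 1 h after detection reagent, with 57 uM dopamine as the EC100 control.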
D2 PAM-2: HTS Assay for Positive Allosteric Modulators of the Human D2 Dopamine Receptor: Primary Screen for Potentiators. D(2) dopamine receptor (Homo sapiens), P14416. HEK293 T-REx D2, calcium flux, EC20 dopamine potentiation. potentiation, % at 10 µM. actives 0.34% (n = 340,000);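 active means potentiation over 3 SD above the plate norm, cut at about 30% in these data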; further: 0% is about no effect
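Tetracycline-induced Hek293 Trex D2 cells, force-coupled to calcium, loaded with no-wash calcium dye. Compound added with 180 s kinetic read for agonism, then EC20 dopamine and a further 180 s read for potentiation.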
D2 ag-2: HTS Assay for Allosteric Agonists of the Human D2 Dopamine Receptor: Primary Screen for Agonists; D(2) dopamine receptor (Homo sapiens), P14416; HEK293 T-REx D2 cells, calcium flux agonist mode; activation, % at 2 µM; actives 0.53% (n = 340,000); AID 485358, 2010;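 active means activation over 3 SD above normal in the single-dose calcium agonist read, cut at about 30% in these data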; further: 0% is about no effect
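In this primary screen, compounds producing a positive calcium signal within 180 s of addition to tetracycline-induced, force-coupled HEK293 Trex D2 cells are flagged; cells are dye-loaded with a no-wash calcium kit beforehand.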
D2 antag: HTS Assay for Allosteric Antagonists of the Human D2 Dopamine Receptor: Primary Screen for Antagonists; D(2) dopamine receptor (Homo sapiens), P14416; HEK293 TREx D2 cells, calcium flux, dopamine EC80; inhibition, % at 10 µM; actives 2% (n = 340,000); AID 485344, 2010; in the data active means inhibition above about 30%; inactive means below that, where a call was filed; further: 0% is about no effect
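Calcium mobilization kinetics were recorded at 1 s intervals in tetracycline-induced HEK293 T-REx D2 cells, first for 180 s after compound addition and then 180 s after EC80 dopamine.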
D3 arrestin ag: qHTS of D3 Dopamine Receptor Agonist: D3 Dopamine Receptor B-arrestin Agonist Confirmatory Assay. AID 720506, 2013. shares compounds with D2 ag-2. DiscoveRx D3 beta-arrestin cells, luminescence, 90 min. Potency, µM (doses to about 76.9 µM), for the others: top-dose activation, most hits filed as activators. actives 4% (n = 2,300);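 further: potency means the concentration at half of the fitted maximal effect; 100% = dopamine control response; nearly all actives have a fitted effect of over 70% in size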
D2 ag-3: qHTS of D3 Dopamine Receptor Agonist: D2 Dopamine Receptor B-arrestin Agonist Counterscreen; actives 5.9% (n = 2,300); DiscoveRx PathHunter D2 beta-arrestin, luminescence, 90 min; response scale: percent relative to full dopamine signal; Potency, µM (doses to about 76.9 µM), inactives show at the highest dose activation, actives largely listed as activators; shares compounds with D2 ag-2; further: potency means the concentration at half of the fitted maximal effect; % of control where 0% means no effect; nearly all actives have a fitted effect of over 70% in size
* = called active by the depositor; u = inconclusive; x = no result shown. Sampled rows, rich in hits. Any-hit rate of the full collection: about 2.4%. Unless noted, the call rests on the fitted dose curve; in most records, active means well fitted activation curve with a large enough effect; inconclusive means small, poorly fitted or top-dose-only effect; inactive means flat fitted curve, though single readings scatter.

SMILES	D2 ag-1	D2 PAM-1	D2 PAM-2	D2 ag-2	D2 antag	D3 arrestin ag	D2 ag-3
N#Cc1cnn(Cc2ccccc2)c1/N=C/N1CCOCC1	-3	4	x	1	34*	x	x
Cc1ccccc1NC(=O)CSc1nccn1C	x	x	-3	-1	x	x	x
CN(Cc1ccccc1)C(=O)c1nc2ccccn2c1CNCCOc1cccnc1	-4	-9	-26	41*	-10	-7%	2%
O=C(CN1C(=O)NC2(CCOc3ccccc32)C1=O)NCCc1ccc(F)cc1 (configuration not stated)	-6	-4	x	x	x	x	x
COc1ccc(C(=O)Nc2ccc(Cl)c(Cl)c2)c(OC)n1	1	-9	-9	0	-2	x	x
CN(C(=O)CC(=O)Nc1ccc2nc3n(c(=O)c2c1)CCCCC3)c1ccccc1F	x	x	-8	4	x	x	x
Cc1ccc(CN2CCC(CNC(=O)Nc3c(C)cccc3C)C2)cc1 (configuration not stated)	x	x	-28	0	x	x	x
CC(C)(CO)CNC(=O)c1ccc(OC2CCN(C(=O)C3CC3)CC2)cc1	-2	-4	14	1	16	x	x
CCc1ccc(N2C(=O)CS(=O)(=O)C23C(=O)N(Cc2ccccc2)c2ccccc23)cc1 (configuration not stated)	x	x	-7	0	x	x	x
COc1cc(O)c(C(CCN2CCN(c3ccccc3)CC2)c2ccc3c(c2)OCO3)c(OC)c1 (configuration not stated)	1	-19	-24	25	75*	-5%	5%
CN(C)c1ccc(NC(=O)CC(NCc2cccnc2)C(=O)O)cc1 (configuration not stated)	x	x	14	2	x	x	x
O=[N+]([O-])c1ccc(C[n+]2ccc(Cc3ccccc3)cc2)cc1	13	10	-1	0	3	x	x
COc1cc(CNC(=O)c2ccc(NC(=O)N3CCCCc4ccccc43)cc2)cc(OC)c1OC	x	x	-2	1	x	x	x
CCOc1ccccc1N1CCN(C/C=C/c2ccc(N(C)C)cc2)CC1	0	-34	-21	0	79*	x	x
COc1ccc(Oc2ncnc3sccc23)cc1	-2	2	7	0	9	x	x
O=C(CSCc1ccccc1Br)N/N=C/c1ccc2c(c1)OCO2	-1	6	18	0	5	x	x
COc1ccccc1N1CCN(CCC(=O)Nc2ccc3c(c2)OCO3)CC1	-1	-16	-18	55*	80*	-4%	1%
OC(c1ccc(Cl)c(F)c1)c1ncc(-c2cccc(C(F)(F)F)c2)[nH]1 (configuration not stated)	3	-1	x	x	x	x	x
Cc1ccc(-c2csc(C3=C(O)CN(NC(=O)c4ccco4)C3=N)n2)cc1	-1	-1	0	0	-16	x	x
COC(=O)CC(NC(=O)c1ccco1)c1cccc2ccccc12 (configuration not stated)	-1	-10	10	0	8	x	x
COc1ccc(/C=N/NC(=O)c2nnn(-c3nonc3N)c2CN(C)C2CCCCC2)cc1	-1	-27	-18	56*	-3	0%	-4%
